# The list is not random: actives were taken first. Their share in the collection is about 7.3%.
# Tau FP inhib: qHTS for Inhibitors of Tau Fibril Formation, Fluorescence Polarization; Microtubule-associated protein tau (Homo sapiens), P10636; K18 P301L tau heparin fibrillization, Alexa594 FP, 6 h; Potency, µM (doses to about 57.7 µM), usual class: inhibitors; 0.39% of 280,000 active; further: nearly all actives have a fitted effect of over 55% in size
# Target sequence (P10636 561-689 P618L limits assumed): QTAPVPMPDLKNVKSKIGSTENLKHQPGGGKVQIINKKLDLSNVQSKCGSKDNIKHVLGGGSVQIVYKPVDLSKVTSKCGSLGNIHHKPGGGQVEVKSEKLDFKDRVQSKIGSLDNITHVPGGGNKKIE
#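 Compound effects on tau fibrillization are measured by Alexa 594 fluorescence polarization (ex 555, em 632 nm). K18 P301L tau is used at 15 uM with 0.24 uM labeled tracer, and 20 uM heparin induces aggregation over 6 hr at 37 C.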
# VP16 counter: VP16 counterscreen qHTS for inhibitors of ROR gamma transcriptional activity. Drosophila S2 Gal4-VP16 UAS-luciferase, luminescence, 20 h. Potency, µM (series often up to 53.6 µM), most hits filed as inhibitors. 3.5% of 310,000 active;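 further: Gal4-VP16 expression switched on by copper sulfate through the metallothionein promoter; nearly all actives have a fitted effect of over 50% in size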
# Tau fluor cs: Counterscreen qHTS for Inhibitors of Tau Fibril Formation, Fluorescence Polarization. tau K18 P301L Alexa594 fluorescence, heparin fibrillization. Potency, µM (top dose mostly 57.7 µM). 0.93% of 280,000 active. AID 1463, 2008; further: nearly all actives have a fitted effect of over 55% in size
#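 Human tau K18 P301L (15 uM unlabeled, 0.24 uM Alexa 594-labeled) in 100 mM sodium acetate pH 7 with 20 uM heparin, 6 hr at 37 C. ThT 30 uM added, 1 hr ambient; Alexa 594 FP and total fluorescence read at 555/632 nm.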
# Tau ThT inhib: qHTS for Inhibitors of Tau Fibril Formation, Thioflavin T Binding; recombinant tau K18 P301L (four-repeat tau fragment), heparin-induced fibrillization, ThT fluorescence; 2.1% of 270,000 active; Potency, µM (highest dose often 57.4 µM), usual class: inhibitors; Microtubule-associated protein tau (Homo sapiens), P10636; AID 1460, 2008; further: nearly all actives have a fitted effect of over 55% in size
#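 Recombinant human tau K18 fragment […] carrying P301L, 15 uM unlabeled plus 0.24 uM Alexa 594-labeled, was fibrillized with 20 uM heparin in 100 mM sodium acetate pH 7 for 6 hr at 37 C; 30 uM ThT fluorescence read after 1 hr.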
# RORgamma inh: qHTS for inhibitors of ROR gamma transcriptional activity; Nuclear receptor ROR-gamma (Mus musculus), P51450; 5.4% of 310,000 active; Potency, µM (titrated, usually from 53.6 µM), most hits filed as inhibitors; Drosophila S2 Gal4-RORgamma UAS-luciferase reporter, 20 h; further: nearly all actives have a fitted effect of over 60% in size
# Target sequence (P51450 whole entry, looked up, the tested form may be a part): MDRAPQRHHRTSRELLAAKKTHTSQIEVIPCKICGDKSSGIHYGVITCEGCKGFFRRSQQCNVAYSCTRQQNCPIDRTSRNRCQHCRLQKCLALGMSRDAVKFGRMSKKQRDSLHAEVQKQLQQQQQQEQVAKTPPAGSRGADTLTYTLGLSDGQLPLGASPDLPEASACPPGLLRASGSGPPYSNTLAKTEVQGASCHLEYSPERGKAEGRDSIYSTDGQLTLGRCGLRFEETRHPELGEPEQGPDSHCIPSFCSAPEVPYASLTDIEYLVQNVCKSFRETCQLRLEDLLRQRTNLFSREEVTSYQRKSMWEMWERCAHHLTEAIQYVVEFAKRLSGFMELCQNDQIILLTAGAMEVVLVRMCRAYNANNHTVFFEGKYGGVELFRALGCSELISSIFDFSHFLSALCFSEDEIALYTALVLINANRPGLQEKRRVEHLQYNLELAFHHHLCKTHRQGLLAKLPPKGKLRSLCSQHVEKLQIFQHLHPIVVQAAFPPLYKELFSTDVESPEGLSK
#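 Stably transfected Drosophila Schneider cells are the test system, with ROR gamma fused to Gal4 and luciferase under UAS control; luminescence is read after 20 hr of 700 uM copper sulfate induction at ambient temperature.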
# Hits are given with their value; . = inactive; ? = inconclusive; / = no result given; [ ] = dose if it differs, or a comment. The call rests on the fitted dose curve; in most records, active means well fitted curve in the direction sought with a large enough effect; inconclusive means small, poorly fitted or top-dose-only effect, or another doubt; inactive means no such curve, though single readings can be large; an effect the other way counts as inactive or inconclusive.
SMILES,Tau FP inhib,VP16 counter,Tau fluor cs,Tau ThT inhib,RORgamma inh
COc1ccc(C(=O)NC(=S)Nc2nnn(C)n2)cc1,.,.,.,.,5.62µM
Cc1ccc(O)c(-c2cc(-c3ccccc3C)[nH]n2)c1,.,11µM,?,?,11µM
CCCCc1ccc(NC(=S)N2CCN(C(=O)OCC)CC2)cc1,/,?,/,/,1.3µM
CCOC(=O)c1c(NC(=O)CSc2nnc(Cc3ccccc3)o2)sc(C(C)=O)c1C,.,?,.,.,.
COc1ccc(Br)cc1CN(C)CC(O)COc1ccc(Br)cc1 (configuration not stated),/,.,/,/,.
CN1C(=O)NC(c2cccc([N+](=O)[O-])c2)C2=C1CCCC2=O (configuration not stated),/,.,/,/,.
CCOC(=O)c1c(N)sc(C(O)(C(F)(F)F)C(F)(F)F)c1-c1ccc(F)cc1,.,?,?,.,.
COc1ccc(Oc2c(C(F)(F)F)oc3cc(OCC(=O)O)ccc3c2=O)cc1,/,.,/,/,.
CCCN1/C(=C2/SC(=S)N(CC)C2=O)C=Cc2ccccc21,.,.,?,?,.
Cc1ccc(NC(=O)Cn2c(=O)n(CCC(=O)NCc3ccccc3Cl)c(=O)c3ccccc32)cc1,?,/,.,.,/
O=C(NC1CCCCC1)C(c1ccc2ncccc2c1)N(Cc1ccccc1)C(=O)c1cccs1 (configuration not stated),.,.,.,.,.
CCC(C)(C)NC(=S)Nc1ccccc1C,.,11µM,.,.,4µM
S=C1NC(c2ccccc2)=NCN1c1ccccc1,.,.,.,.,10µM
CC(=O)c1cccc(NC(=S)NC2CCCCCCC2)c1,/,13µM,/,/,3.2µM
C/C(CCC(=O)OC[C@@H]1O[C@H](C#Cc2ccccc2)C=C[C@@H]1Oc1ccc(C)cc1)=N/O[C@@H](C)CN1CCCCc2nc(C)c(C)cc21,.[11.6 µM],.[10 µM],.[11.6 µM],.[11.5 µM],.[10 µM]
COc1ccc(NC(=S)N/C(=N/S(=O)(=O)c2ccc(C)cc2)c2ccccc2)cc1,.,.,.,.,.
c1ccc(C(Cc2nc(-c3ccncc3)no2)c2ccccc2)cc1,.,10µM,.,.,?
COc1ccccc1-c1cc(C(F)(F)F)nc(S(=O)(=O)CCCC(=O)Nc2ccccc2F)n1,.,/,.,.,/
COc1ccc(-c2cc(C(F)(F)F)nc(S(=O)(=O)CCCC(=O)Nc3cc(C)on3)n2)cc1OC,.,?,.,.,3.5µM
Cc1cc(C)c(C)c(S(=O)(=O)NCCCn2ccnc2)c1C,/,.,/,/,.[1.91 µM]
Cc1cc(C)cc(N2C(=O)CC(Sc3nnnn3-c3ccccc3)C2=O)c1 (configuration not stated),.,7.08µM,.,?,?
O=C(CCNc1ccc(Cc2ccncc2)cc1)c1cccc([N+](=O)[O-])c1,?,.,16µM[quencher],?,?
CC(C)NC(=O)c1nn(C)c2c1CS(=O)(=O)c1ccccc1-2,.,/,.,.,/
N#Cc1ccccc1OCC(=O)N1CCN(c2ccccc2)CC1,.,/,.,.,/
Cc1ccc(C(=O)O/N=C(\N)c2ccccn2)cc1,/,13µM,/,/,8.9µM
SMILES,Tau FP inhib,VP16 counter,Tau fluor cs,Tau ThT inhib,RORgamma inh
NS(=O)(=O)c1ccc(N=Nc2c(-c3ccccc3)[nH]n(-c3nc(-c4ccccc4)cs3)c2=O)cc1,?,.,8.9µM[quencher],1.8µM,.
Cc1c(C(=O)N(Cc2ccccc2F)C2CCS(=O)(=O)C2)oc2ccccc12 (configuration not stated),.,/,.,.,/
C#CC(=O)N(c1cc(OC)ccc1OC)C(C(=O)NC1CCCC1)c1cccs1 (configuration not stated),.,7.08µM,.,?,4.47µM
COc1ccc(NC(=O)Cn2c(=O)n(Cc3ccccc3)c(=O)c3oc4ccccc4c32)cc1Cl,28.2µM,/,.,?,/
COc1ccccc1NS(=O)(=O)c1cc(NC(=O)c2ccncc2)ccc1N1CCCC1,.,.,22µM[quencher],?,.
CN(/N=C/c1ccc(O)cc1O)c1nc(-c2ccccc2)cc(-c2ccccc2)n1,?,?,14µM[quencher],?,.
COc1ccc(NC(=O)/C(Cl)=C(/Cl)S(=O)(=O)Cc2ccc(C)cc2)cn1,?,3.2µM,.,8.9µM,4.5µM
NN(Cc1ccccc1)C(=S)Nc1ccc(Cl)c(Cl)c1,/,?,/,/,11µM
CN(C)C(=O)c1ccc(-c2cncnc2-n2ccnc2)cc1,/,.,/,/,.
CC(=O)N1CCC(N(C(=O)Nc2ccc(C)c(F)c2)C(C)C)CC1,?,/,.,.,/
CN1CCN(C(=S)Nc2ccc(S(N)(=O)=O)cc2)CC1,.,.,.,.,.
O=C(NC(=S)NC1CCCC1)c1ccccc1Br,.,?,.,.,4.5µM
Nc1ncnc(N2CCOCC2)c1N,.,.,.,.,.
CCN(CC)S(=O)(=O)c1ccc2[nH]cc(C(=O)NCCC3=CCCCC3)c(=O)c2c1,11µM,5µM,?,.,10µM
COc1ccc(C)cc1NC(=O)CC1NCCNC1=O (configuration not stated),.,/,.,.,/
Cc1ccc(C)c(NC(=S)c2ccccn2)c1,?,1.3µM,.,?,0.32µM
O=C(/C=C\c1ccccc1[N+](=O)[O-])Nc1ccccc1,.,.,.,?,.
COc1ccc(-c2cc(-c3ccc(C)cc3)n[nH]2)c(O)c1,/,20µM,/,/,2.5µM
Cc1cccc2c1N(CCCOc1ccccc1)C(=O)C2=O,.,?,.,?,.
Clc1ccc2[nH]c3c(c2c1)CNCC3,/,.,/,/,.
Cc1cc2nc3n(c2cc1C)CCCN3,/,.,/,/,1.6µM
O=C(O/N=C\c1ccc(N2CCCCC2)c([N+](=O)[O-])c1)c1cccc(Cl)c1,.,.,.,?,.
Cc1ccc(C(=O)CC(=O)COc2ccc(Cl)cc2C)cc1,.,4.5µM,.,?,10µM
Cc1cc(=O)n2c3ccccc3n(CC(O)CN3CCCC3)c2c1C#N (configuration not stated),.,.,.,.,.
Cc1cccc(C(=O)NNC(=O)c2cccc(C)c2)c1,.,.,.,.,.
SMILES,Tau FP inhib,VP16 counter,Tau fluor cs,Tau ThT inhib,RORgamma inh
CC(=O)N1c2ccc(S(=O)(=O)NCC3CCC(C(=O)Nc4ccc(C)cc4)CC3)cc2CC1C (configuration not stated),.,/,.,.,/
CCc1ccc(NC(=S)NC2CCN(Cc3ccccc3)CC2)cc1,.,?,.,.,10µM
O=C(c1ccc(-c2ccccc2)cc1)C1CCCN(C(=O)c2ccncc2)C1 (configuration not stated),.,.,.,.,.
Cc1ccc(-n2c(-c3cn(C)nc3C)n[nH]c2=S)cc1,.,.,.,.,10µM
COc1ccc(CCNC(=O)Cn2cc(C(=O)c3ccc(Cl)cc3)c(=O)c3ccc(C)nc32)cc1OC,.,/,.,?,/
CCc1cc(-c2n[nH]c(=S)n2-c2cccc(C)c2)cs1,.,0.56µM,.,.,0.32µM
CC(=O)Nc1ccccc1OCc1nnc(-c2ccccc2Cl)o1,/,.,/,/,.
CC1CCCN(C(=O)Cn2ncc3c([nH]c4ccccc43)c2=O)C1 (configuration not stated),.,/,.,.,/
